LEDGF integ inh: blockers of LEDGF/p75-dependent integrase strand transfer – biochemical, TR-FRET, high throughput, primary screen | AID 743269, 2014 | 370,000 tested, 0.64% active | inhibition, % at 3.7 µM | TR-FRET IN-LEDGF/p75 DNA integration, Eu/Cy5;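 active = inhibition above the screen-wide mean plus 3 SD, cut at about 13% in these data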;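 note: signal is the Cy5 over europium emission ratio at 671 and 618 nm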
CASP6 VEID inh: human caspase-6 inhibitors, primary screen, biochemical, VEID-R110 fluorescence, single point, set 2. purified caspase-6, Z-VEID-R110 cleavage fluorescence. 350,000 tested, 0.53% active. AID 686996, 2013. P55212. inhibition, % at 12.5 µM;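 active = mean inhibition across replicates at least about 35%, with every replicate also reaching that limit, limit read from the data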
Target sequence (P55212 24-179 limits assumed): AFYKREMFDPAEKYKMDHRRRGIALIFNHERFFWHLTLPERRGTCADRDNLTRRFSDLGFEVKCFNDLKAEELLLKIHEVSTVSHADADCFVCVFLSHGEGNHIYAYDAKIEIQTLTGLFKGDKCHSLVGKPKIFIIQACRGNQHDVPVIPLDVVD
Target sequence (P55212 194-293 limits assumed): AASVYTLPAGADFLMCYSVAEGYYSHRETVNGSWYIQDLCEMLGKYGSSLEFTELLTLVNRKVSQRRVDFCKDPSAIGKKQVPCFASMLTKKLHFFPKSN
UHRF1 MBD2 ctr: UHRF1 methylated DNA binding inhibitors, primary screen, counter-screen for MBD2 inhibitor project, biochemical, TR-FRET, human UHRF1, single concentration | AID 687016, 2013 | UHRF1 binding to methylated oligo | 370,000 tested, 0.75% active | E3 ubiquitin-protein ligase UHRF1 (Homo sapiens), Q96T88 | inhibition, % at 4.4 µM; in the data active = inhibition above about 21%;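 note: UHRF1 SRA domain binding a hemimethylated CpG hairpin DNA probe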
MBD2 DNA inh: inhibitors of MBD2 binding to methylated DNA, primary screen, biochemical, TR-FRET, DNA-binding domain, human; MBD2 binding to methylated oligonucleotide; inhibition, % at 4.4 µM; 370,000 tested, 0.31% active; in the data active = inhibition above about 13%
Each line names hits and unclear results; the compound was inactive in the other large screens. Shown are actives, neighbours in structure and some others; about 1.4% of the full set was active somewhere.

Fc1ccc(/C=N/NC(=S)Nc2cccnc2)cc1	CASP6 VEID inh 48.2
O=C(N/N=C/c1coc2ccccc2c1=O)c1cc(Br)ccc1O	CASP6 VEID inh 43
O=C(N[C@@H]1CC[C@@H](CCn2cc(-c3ccccn3)nn2)O[C@@H]1CO)c1cccnc1	none (no result: LEDGF integ inh, UHRF1 MBD2 ctr, MBD2 DNA inh)
CCOC(=O)CN1C(=O)S/C(=C\c2ccc(-c3ccc(C(=O)O)c(Cl)c3)o2)C1=O	CASP6 VEID inh 49
C[C@H]1CN([C@@H](C)CO)C(=O)c2cccc(N(C)C)c2O[C@H]1CN(C)C(=O)Nc1ccc2c(c1)OCO2	none (no result: LEDGF integ inh, UHRF1 MBD2 ctr, MBD2 DNA inh)
CC1CCN(C(=O)COC(=O)c2ccc([N+](=O)[O-])o2)CC1	CASP6 VEID inh 52
CCOc1ccc(CNC(=O)CCc2cn(C)c3ccccc23)cc1OC	UHRF1 MBD2 ctr 58.6
COC(=O)[C@H](CC(C)C)N(CCc1cn(CC2CCCCC2)nn1)S(=O)(=O)c1ccc(F)cc1Br	none (no result: CASP6 VEID inh)
CO[C@H]1CN(C)C(=O)c2cc(NC(=O)C3CC3)ccc2OC[C@@H](C)N(CC2CCOCC2)C[C@H]1C	none (no result: LEDGF integ inh, UHRF1 MBD2 ctr, MBD2 DNA inh)
O=C(Cc1ccccc1)N1CC(=O)N2[C@H](CO)[C@@H](c3ccc(Br)cc3)[C@@H]2C1	none (no result: LEDGF integ inh, UHRF1 MBD2 ctr, MBD2 DNA inh)
CC(=O)c1ccc(NC2=C(N3CCOCC3)C(=O)c3ccccc3C2=O)cc1	none (no result: CASP6 VEID inh)
CSCCC(NC(=O)c1ccccc1Cl)C(=O)N1CCCCC1 (configuration not stated)	UHRF1 MBD2 ctr 41
O=C(O)c1cn(-c2ccc(F)cc2)c2cc(Cl)c(F)cc2c1=O	UHRF1 MBD2 ctr 28
Cc1ccccc1C(=O)NC1CCN(Cc2ccccc2)CC1	none
Clc1ccc2nc(-c3cccc(Br)c3)c(Cc3ccccc3)n2c1	UHRF1 MBD2 ctr 21
Cc1ccc(S(=O)(=O)Nc2cccc3c2O[C@@H](CN(C)Cc2ccc(C(=O)O)cc2)[C@H](C)CN([C@@H](C)CO)C3=O)cc1	none (no result: LEDGF integ inh, UHRF1 MBD2 ctr, MBD2 DNA inh)
O=S(=O)(NCc1ccc2c(c1)OCO2)c1ccc2c(c1)oc1ccccc12	UHRF1 MBD2 ctr 29.4
CCC1(C)Cc2c(C#N)c(N)sc(=S)c2CO1 (configuration not stated)	none
CCOC(=O)c1cnc(N)nc1-c1ccccc1	none
CC(=O)N1CCc2cc(Br)cc(S(=O)(=O)N3CCC(C(=O)O)CC3)c21	CASP6 VEID inh 39
N#Cc1cccc(NC(=O)CSc2sc3c(O)cc(=O)[nH]c3c2C#N)c1	none
CO[C@@H]1CN(C)C(=O)c2ccc(NC(=O)C3CC3)cc2OC[C@@H](C)N(C)C[C@H]1C	CASP6 VEID inh 99 (no result: LEDGF integ inh, UHRF1 MBD2 ctr, MBD2 DNA inh)
N#C[C@@H]1[C@@H](c2ccc(/C=C/c3ccccc3)cc2)[C@@H](CO)N1C(=O)Cc1ccccn1	none (no result: LEDGF integ inh, UHRF1 MBD2 ctr, MBD2 DNA inh)
COCCNc1nc(-c2ccc(OC)cc2)c(-c2ccc(OC)cc2)s1	CASP6 VEID inh 92
O=Cc1cscc1[B-](F)(F)F	CASP6 VEID inh 66
OC[C@H]1[C@H](c2ccc(-c3ccc(F)cc3)cc2)[C@@H]2CN(Cc3cccnc3)CCCCN12	CASP6 VEID inh 60 (no result: LEDGF integ inh, UHRF1 MBD2 ctr, MBD2 DNA inh)
COC(=O)c1ccc2nc(-c3cccc(Cl)c3)c(Cc3ccccc3OC)n2c1	UHRF1 MBD2 ctr 21
COc1ccccc1Cc1c(C2CCCCC2)nc2ccc(C)cn12	none
CN(CC(=O)Nc1cccc(F)c1)C(=O)c1cc(-c2ccco2)nc2ccccc12	none
CCOC(=O)CC(NS(=O)(=O)c1ccc2[nH]cc(C(=O)O)c(=O)c2c1)c1ccc(OCC)c(OC)c1 (configuration not stated)	CASP6 VEID inh 54
CCOCc1nnc(NC(=O)CS(=O)(=O)c2ccc(C)cc2)s1	UHRF1 MBD2 ctr 26 (no result: CASP6 VEID inh)
CCNC(=S)Nc1ccc(C)c(Cl)c1	UHRF1 MBD2 ctr 25
COc1ccccc1N1CCN(C(=O)COc2cc(C)cc(C)c2)CC1	UHRF1 MBD2 ctr 28
CNC[C@@H]1Oc2c(NC(=O)Nc3ccc(OC)cc3)cccc2C(=O)N([C@H](C)CO)C[C@H]1C	none (no result: LEDGF integ inh, UHRF1 MBD2 ctr, MBD2 DNA inh)
CC(=O)N1N=C(c2ccco2)CC1c1ccc(Cl)o1 (configuration not stated)	UHRF1 MBD2 ctr 33
CC(C)(C)c1csc(NC(=O)Cc2ccc(S(=O)(=O)N3CCOCC3)s2)n1	UHRF1 MBD2 ctr 76
CO[C@H]1CN(C)C(=O)c2cc(NC(=O)Nc3c(C)noc3C)ccc2OC[C@H](C)N(C)C[C@H]1C	none (no result: LEDGF integ inh, UHRF1 MBD2 ctr, MBD2 DNA inh)
COc1cccc(NC(=O)N(C)C[C@@H]2Oc3ncc(/C=C/c4ccccc4)cc3C(=O)N([C@@H](C)CO)C[C@H]2C)c1	none (no result: LEDGF integ inh, UHRF1 MBD2 ctr, MBD2 DNA inh)
